Assay: resazurin metabolic signal in HepG2 cells – cell-based, resazurin fluorescence, 24 h, PK04 Diversity Set, profiling panel (AID 1172); note: test concentration not given here
Details: HepG2 viability, higher = more signal

| SMILES | z-score |
| --- | --- |
| COc1cc2c(cc1OC)CN(C(=O)[C@H]1[C@@H]3C(=O)O[C@@H](c4ccccc4)[C@@H](c4ccccc4)N3[C@@H](c3ccc(O)cc3)[C@]13C(=O)Nc1ccccc13)CC2 | -0.102 |
| C=CCNC(=O)[C@@H]1[C@H]2C(=O)O[C@H](c3ccccc3)[C@H](c3ccccc3)N2[C@H](c2ccc(OCCO)cc2)[C@@]12C(=O)Nc1ccc(C#CCC(C(=O)OC)C(=O)OC)cc12 | 0.874 |
| COCCOC(=O)N1C(=O)[C@@]2(c3cc(C#CC4(O)CCCCCC4)ccc31)[C@H](c1ccc(OCCO)cc1)N1[C@H](c3ccccc3)[C@H](c3ccccc3)OC(=O)[C@H]1[C@@H]2C(=O)N1CCN(c2ncccn2)CC1 | -0.0209 |
| CC1(C)[C@@H]2CC(C(O)C3C=CC4C(=O)N(c5ccccc5)C(=O)C4N3Nc3ccc([N+](=O)[O-])cc3)=C[C@H]1C2 (stereo partly specified) | -0.128 |
| NC(=O)NCC#Cc1ccc2c(c1)[C@]1(C(=O)N2)[C@H](C(N)=O)[C@H]2C(=O)O[C@H](c3ccccc3)[C@H](c3ccccc3)N2[C@@H]1c1ccc(O)cc1 | 0.584 |
| O=C(c1ccccc1)N1Cc2ccccc2C[C@@]2(COC(c3ccc(OCCCO)cc3)=N2)C1=O | 1.05 |
| C=CC[C@]1(C(=O)NCc2ccccc2)N=C(c2ccc(OCCCO)cc2)O[C@H]1c1ccccc1N=[N+]=[N-] | -0.0155 |
| CC1CC/C=C\[C@H]2OC34C=CCN(C(C)(C)C)C(=O)[C@H]3N(C(C)CO)C(=O)[C@@H]4C2C(=O)O1 (stereo partly specified) | 0.0366 |
| CCOC(=O)C[C@H]1[C@H](OC(=O)c2ccc(C(=O)c3ccccc3)cc2)[C@@H](NC(=O)c2ccccc2)c2cc(OCCCO)ccc2N1C(=O)Cc1ccc(OC)cc1 | 0.844 |
| COCCOC(=O)N1C(=O)[C@@]2(c3cc(C#CCNC(N)=O)ccc31)[C@H](C(=O)Nc1nc3ccccc3s1)[C@H]1C(=O)O[C@H](c3ccccc3)[C@H](c3ccccc3)N1[C@@H]2c1ccc(OCCO)cc1 | 0.382 |
| CC(C)OC(=O)C=C1C[C@@H](c2ccccn2)O[C@@H](c2ccccn2)O1 | -0.802 |
| COC(=O)C(CC#Cc1ccc2c(c1)[C@]1(C(=O)N2)[C@H](c2ccc(OCCO)cc2)N2[C@H](c3ccccc3)[C@H](c3ccccc3)OC(=O)[C@H]2[C@@H]1C(=O)N1CCc2cc(OC)c(OC)cc2C1)C(=O)OC | 0.399 |
| COc1ccc([Si](C)(C)[C@H]2[C@H](CC(=O)N3Cc4ccccc4C[C@H]3CO)O[C@@]3(C(=O)N(Cc4cccc(N5CCC5=O)c4)c4ccccc43)[C@@H]2C)cc1 | -0.774 |
| COCCCNC(=O)[C@]1(CCC(=O)OC(C)(C)C)N=C(c2ccc(OCCCO)cc2)O[C@@H]1c1ccccc1CN=[N+]=[N-] | 0.49 |
| COCCOC(=O)N1C(=O)[C@@]2(c3cc(C#CCC(C(=O)OC)C(=O)OC)ccc31)[C@H](c1ccccc1OCCO)N1[C@H](c3ccccc3)[C@H](c3ccccc3)OC(=O)[C@H]1[C@@H]2C(=O)NC[C@H](O)c1ccccc1 | -0.326 |
| O=C1c2ccccc2[C@](Cc2ccccc2I)(C(=O)NCC(F)(F)F)[C@H](c2ccc(CO)cc2)N1Cc1ccccc1Cl | 1.08 |
| COc1cc2c(cc1O)C(c1cccs1)N(C)CC2 (stereo unspecified) | -0.493 |
| C=C[C@@H](COC(=O)OC(C)(C)C)N(Cc1ccc(OC)cc1)S(=O)(=O)c1ccc(Br)cc1 | 0.163 |
| CCS[C@H]1[C@@H](C(=O)O)[C@H](c2ccc(C)cc2)N(S(=O)(=O)c2ccc(C)cc2)[C@@H]1CC | 0 |
| CN1C(=O)C2C=CC(C(O)C#Cc3ccccc3)N(N3CCCCC3)C2C1=O (stereo unspecified) | -0.279 |
| O=C1O[C@H](c2ccccc2)[C@H](c2ccccc2)N2[C@H]1[C@@H](C(=O)N1CCCCCCC1)[C@]1(C(=O)Nc3ccc(C#CCCO)cc31)[C@H]2c1ccccc1OCCO | -0.118 |
| CC(C)C(=C=CC[C@@H](O)c1ccc(OCCO)cc1)C[C@@H](O)COCc1ccccc1 | 0.932 |
| CCCC[C@H]1OB(O)C[C@H]2C1=C(COC)Cn1c(=O)n(-c3ccccc3)c(=O)n12 | -0.248 |
| CCC[C@@H]1C[C@@]1(CCC)[C@@H](NS(=O)(=O)c1cccc2cccnc12)c1ccc(Cl)cc1 | -0.0373 |
| [N-]=[N+]=Nc1ccccc1[C@@H]1OC(c2ccc(OCCCO)cc2)=N[C@]1(CCS(=O)(=O)c1ccccc1)C(N)=O | 0.396 |
| COC(=O)[C@@]1(Cc2ccc(F)cc2)[C@H]2c3cc(C(=O)N(C)C)n(Cc4ccc(Cl)c(C(F)(F)F)c4)c3C[C@H]2CN1C(=O)c1ccccc1 | -0.81 |

From PubChem BioAssay
